Measurements reported in publication PMC4336329 (PLoS ONE, 2015).
Hit rate of the full screen: of about 310,000 compounds, about 14,000 (4.5%) showed an effect of 50% or more. The effect is printed as a negative number. This excerpt belongs to a sample that is enriched for strong results.

These molecules were tested against human ether-à-go-go-related gene (hERG) potassium channel (human, UniProt Q12809) (assay: primary screen, population patch clamp on CHO cells stably expressing hERG; higher = less effect of the substance).
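Further: peak tail current of the secondary pulse compared with the same well before compound.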

Sequence of human ether-à-go-go-related gene (hERG) potassium channel (Q12809 whole entry, looked up): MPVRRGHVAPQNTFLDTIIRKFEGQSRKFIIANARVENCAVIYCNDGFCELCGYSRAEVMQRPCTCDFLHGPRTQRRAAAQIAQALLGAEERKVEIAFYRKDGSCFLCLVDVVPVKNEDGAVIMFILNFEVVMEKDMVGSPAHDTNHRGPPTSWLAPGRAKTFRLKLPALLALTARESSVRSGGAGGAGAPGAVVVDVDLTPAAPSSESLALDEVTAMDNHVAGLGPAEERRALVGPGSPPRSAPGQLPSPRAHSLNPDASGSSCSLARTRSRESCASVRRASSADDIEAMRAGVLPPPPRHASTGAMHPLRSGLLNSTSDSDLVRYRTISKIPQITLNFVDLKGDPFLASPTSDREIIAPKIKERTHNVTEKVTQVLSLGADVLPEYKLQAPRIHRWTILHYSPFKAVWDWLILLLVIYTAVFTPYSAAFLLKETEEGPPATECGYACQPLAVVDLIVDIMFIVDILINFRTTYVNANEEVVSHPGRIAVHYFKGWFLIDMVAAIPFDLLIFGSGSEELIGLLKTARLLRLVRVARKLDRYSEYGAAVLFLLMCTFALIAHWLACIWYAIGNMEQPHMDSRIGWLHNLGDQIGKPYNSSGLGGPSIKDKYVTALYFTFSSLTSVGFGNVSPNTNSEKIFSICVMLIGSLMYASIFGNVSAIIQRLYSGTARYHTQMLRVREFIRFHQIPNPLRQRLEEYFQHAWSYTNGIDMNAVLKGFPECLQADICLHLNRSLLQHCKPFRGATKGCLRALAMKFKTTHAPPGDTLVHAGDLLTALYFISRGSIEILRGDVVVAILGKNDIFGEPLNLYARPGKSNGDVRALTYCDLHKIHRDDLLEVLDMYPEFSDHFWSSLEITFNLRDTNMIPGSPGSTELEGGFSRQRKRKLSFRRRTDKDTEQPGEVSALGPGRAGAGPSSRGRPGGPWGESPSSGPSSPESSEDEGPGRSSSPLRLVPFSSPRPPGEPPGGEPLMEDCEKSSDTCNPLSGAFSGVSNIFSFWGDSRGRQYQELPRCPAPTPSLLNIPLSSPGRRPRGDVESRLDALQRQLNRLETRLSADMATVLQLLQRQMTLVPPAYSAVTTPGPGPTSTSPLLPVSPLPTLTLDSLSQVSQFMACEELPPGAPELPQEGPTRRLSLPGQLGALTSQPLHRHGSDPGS

Structure (SMILES) | hERG current change (%, negative = inhibition) at 10uM [%]
COc1ccc(NC(=O)N(Cc2cc3cc(C)ccc3[nH]c2=O)CC2CCCO2)cc1 (stereo not drawn) | -25.2
O=C1C=C(NCc2ccco2)CC(c2ccc(Cl)cc2)C1 (stereo not drawn) | -61.5
CC1CCCC(C)N1C(=O)c1cc(F)c(F)cc1Cl (stereo not drawn) | 16.1
CCN(c1ccccc1)S(=O)(=O)c1ccc(Cl)c(C(=O)N(CC2CCCO2)C2CCS(=O)(=O)C2)c1 (stereo not drawn) | -5.04
O=C(COc1ccc(S(=O)(=O)NC2CCCCC2)cc1)NCc1cccnc1 | 2.91
N#C/C(=C\c1ccccc1)C(=O)Nc1ccccn1 | 12.7
COc1ccccc1-c1nnc(SCc2nc3ccccc3s2)n1C | -17
CCNS(=O)(=O)c1ccc(Br)c(OC)c1 | 10.4
CCCC1(CCC)C(=O)NC(=NCc2ccccc2)NC1=O | 12.7
CN(Cc1ccccc1)C(=O)CCS(=O)(=O)c1cc2c(cc1Cl)NC(=O)CO2 | -38.9
Cc1cc(C)cc(N(C(=O)C(F)(F)F)C(C(=O)NC2CCCCC2)c2cccs2)c1 (stereo not drawn) | -7.03
Cc1oc(-c2ccccc2F)nc1CS(=O)(=O)CC(=O)NCc1ccccc1Cl | -17.9
NC(=O)CCCn1c(C(=O)c2cc(Cl)c(N)c(Cl)c2)c2ccc([N+](=O)[O-])cc2[n+]1[O-] | -30.9
Cc1ccc(/C=N/NC(=O)COc2ccccc2-c2ccccc2)cc1 | -3.49
COC(=O)c1ccccc1NC(=O)C1CCCN(c2nnc(-n3cccc3)s2)C1 (stereo not drawn) | -53
O=C(CCC1N=C2c3ccccc3N=C(SCc3ccc(Cl)cc3)N2C1=O)NCc1ccco1 (stereo not drawn) | -52
O=C(c1ccc(S(=O)(=O)N2CCCC2)cc1)N1CCN(Cc2ccc3c(c2)OCO3)CC1 | -28
COCCn1c(N)c(N(Cc2ccccc2)C(=O)c2ccc(-c3ccc(Cl)cc3)o2)c(=O)[nH]c1=O | -45.5
O=C(O)c1ccc(NS(=O)(=O)c2ccc3c(c2)C(=O)c2ccccc2C3=O)cc1 | 18.5
CN(C1CCCC1)C1CCN(C(=O)CNC(=O)/C=C/c2ccccc2)CC1 | -53.8
CCn1cc(C(=O)N2CCN(c3ccccc3OC)CC2)c2cc(OC)c(OC)cc2c1=O | -1.96
COc1ccc(C2NC(=O)c3ccccc3N2)cc1OC (stereo not drawn) | 13
CCCCCCCCNC(=O)c1ccc(C)cc1 | 10.9
Cc1ccc(NS(=O)(=O)c2ccc(Br)s2)nc1 | 23.4

Structure (SMILES) | hERG current change (%, negative = inhibition) at 10uM [%]
CC(C)C(=O)Nc1ccc2c(c1)nc(CCN1CCCCC1)n2C | -0.778
COC(=O)c1cc(Br)c(=O)n(-c2nccs2)c1 | -5.98
Cc1ccccc1-n1ncc2c1CC(C)(C)CC2NC(=O)CSc1ccncc1 (stereo not drawn) | -8.26
Cc1ncc(CN2CCN(Cc3ccc(F)cc3)C(CCO)C2)s1 (stereo not drawn) | 9.56
COc1ccccc1CNC(=O)c1cnn2c(C(F)F)cc(C)nc12 | -26.4
Cc1nc(N2CCN(C(=O)c3cccs3)CC2)c2c3c(sc2n1)CCCC3 | -63.8
Cc1ccc(CCNC(=O)c2ccc3nc4ccc(Cl)cc4c(=O)n3c2)cc1 | 20.4
COc1cccc2cc(C(=O)NCc3ccco3)c(=O)oc12 | 2.32
COC(=O)CCn1nnc(-c2ccc(C)cc2)n1 | 12.3
C=CCn1c(SCC(=O)Nc2cc(C)cc(C)c2)nnc1-c1cnccn1 | -29.6
CC1CCN(S(=O)(=O)c2ccc3c(c2)N(CC(=O)NCCCN2CCCCC2)C(=O)CS3)CC1 | -10.6
COc1ccc(N2CCN(C(=O)COC(=O)Cc3c(F)cccc3Cl)CC2)cc1 | -79
COc1ccc(S(=O)(=O)N2CCC(N3CCN(c4ccccc4)CC3)CC2)cc1 | -8.52
O=C(Nc1ccc2c(c1)CCC2)Nc1ccc2c(c1)OCO2 | 6.88
N#CC(C#N)=C1C=CC=CN1/C(=C\c1ccco1)C(=O)c1ccc(-c2ccccc2)cc1 | 3.14
Cc1c(C)c2ccc(OC(C)C(=O)NCCCn3ccnc3)c(C)c2oc1=O (stereo not drawn) | -6.05
C=CCN1C[C@@H](C)N(C(c2ccc(C(=O)N(CC)CC)cc2)c2cccc(OC)c2)C[C@@H]1C (stereo partly drawn) | -65.3
Nc1ncc(Br)cc1S(=O)(=O)NCCC(=O)N1CCN(c2ncccn2)CC1 | -25.6
C/C(=N/NC(=O)CNC(=O)Cc1ccccc1)c1ccc(Cl)cc1 | 5.97
C/C=C(/C)C(=O)O[C@@H]1c2c(ccc3ccc(=O)oc23)OC(C)(C)[C@@H]1OC(=O)/C(C)=C\C | -8.07
COc1cc(/C=C(\C#N)C(=O)Nc2ccccc2)ccc1OCCN1CCOCC1 | -21.7
CCN1CCN(c2cc(C)c3cc(NC(=S)NCCCOC)ccc3n2)CC1 | 5.8
CCOc1ccc(/C=C/[N+](=O)[O-])c2ccccc12 | -8.67
O=C(CCn1c(=O)c2cccn2c2cccnc21)N1CCN(c2cccc(Cl)c2)CC1 | -58.8
